High-throughput results (PubChem)
GPT2 inhibitor – GPT2 alanine aminotransferase inhibition; Q8TD30; Recombinant GPT2, coupled pyruvate oxidase/HRP Amplex Red fluorescence; Potency, µM (top dose mostly 57.7 µM), hits mostly inhibitors; 0.25% of 100,000 active; note: nearly all actives have a fitted effect of over 60% in size
Target sequence (Q8TD30 whole entry, looked up): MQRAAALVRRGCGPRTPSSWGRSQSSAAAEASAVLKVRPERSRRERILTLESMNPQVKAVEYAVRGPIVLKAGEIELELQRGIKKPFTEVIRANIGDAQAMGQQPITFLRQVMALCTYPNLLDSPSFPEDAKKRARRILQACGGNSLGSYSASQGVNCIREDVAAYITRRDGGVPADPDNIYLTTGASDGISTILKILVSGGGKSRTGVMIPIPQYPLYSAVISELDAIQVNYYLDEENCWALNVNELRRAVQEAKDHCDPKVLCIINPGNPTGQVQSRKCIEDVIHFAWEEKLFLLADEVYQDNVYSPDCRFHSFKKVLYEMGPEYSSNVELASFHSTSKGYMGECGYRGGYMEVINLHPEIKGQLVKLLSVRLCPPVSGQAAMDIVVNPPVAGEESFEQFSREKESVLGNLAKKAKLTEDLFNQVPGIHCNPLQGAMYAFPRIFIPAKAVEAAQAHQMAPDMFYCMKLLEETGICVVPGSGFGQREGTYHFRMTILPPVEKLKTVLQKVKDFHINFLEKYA
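GPT2 10ng/uL, a-KG 250uM, L-Ala 2mM, HEPES pH7.5 + 0.0001% Tween; 30 min RT. Then Amplex mix (PO/HRP/ThPP), 30 min RT dark, fluorescence. AOA 50uM used as positive control.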
Luciferase inh – inhibitors of firefly (Photinus pyralis) luciferase; P08659; purified P. pyralis luciferase, luminescence, biochemical; 2.5% of 76,000 active; Potency, µM (titrated, usually from 115 µM), hits mostly inhibitors; note: nearly all actives have a fitted effect of over 65% in size
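Biochemical qHTS: compound (6-point titration) added to 10uM D-luciferin plus 10uM ATP in Tris acetate pH 7.5 buffer with Mg, Tween-20 and BSA, then purified enzyme at 10nM; light output imaged.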
NPR1 antag – blocks ANP-stimulated signaling of human Npr1 receptor; HEK293 hNpr1 GloSensor cGMP, ANP-stimulated luminescence; Potency, µM (top dose mostly 46.3 µM), actives largely listed as inhibitors; 1.6% of 76,000 active; AID 1347048; calls by dose curve; note: nearly all actives have a fitted effect of over 60% in size
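Compound pre-incubated 30 min at room temperature on GloSensor-loaded HEK293 cells stably carrying hNpr1 and the pGS-40F cGMP biosensor. Stimulation uses hNppA at 0.1 nM final; luminescence is taken at baseline and 20 min post-agonist.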
HEK293 tox – HEK 293 cell cytotoxicity. 6.6% of 94,000 active. Potency, µM (series often up to 115 µM), usual class: inhibitors. HEK 293 viability, ATP luminescence (CellTiter-Glo), 48-72 h; note: nearly all actives have a fitted effect of over 60% in size
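HEK 293 cells seeded at 250 cells/well were exposed to compound for 48 or 72 hr at 37 degree Celsius. Viability taken as ATP content by CellTiter-Glo luminescence.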
3T3 cytotox – cytotoxic compounds in NIH 3T3 cells | NIH 3T3 viability, CellTiter-Glo ATP luminescence, 48-72 h | Potency, µM (doses to about 96.7 µM), hits mostly inhibitors | 4.3% of 94,000 active | AID 1345082; note: nearly all actives have a fitted effect of over 55% in size
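NIH 3T3 cells at 400 cells/well received 23 nL of compound by pintool and were incubated 48 or 72 h at 37 °C. Viability was read as ATP-coupled CellTiter-Glo luminescence.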
Npr1 antag conf – confirmation of human Npr1 natriuretic peptide receptor antagonists; Potency, µM (titrated, usually from 57.6 µM), most hits filed as inhibitors; 76% of 1,400 active; HEK293 hNpr1 cGMP GloSensor luminescence, ANP-stimulated; shares compounds with NPR1 antag; calls by dose curve; note: nearly all actives have a fitted effect of over 70% in size
Npr2 selectivity – antagonizes human Npr2, subtype selectivity check | shares compounds with NPR1 antag | HEK293 hNpr2 GloSensor cGMP luminescence, CNP-stimulated | Potency, µM (highest dose often 57.6 µM), actives largely listed as inhibitors | 67% of 1,400 active; calls by dose curve; note: nearly all actives have a fitted effect of over 70% in size
FLuc inh counter – inhibits firefly luciferase, false Npr1 antagonist flag; Potency, µM (series often up to 57.6 µM), actives largely listed as inhibitors; AID 1347047; purified FLuc enzyme, luminescence, Km substrate; shares compounds with NPR1 antag; 0.7% of 1,400 active
GloSensor ctrl – reduces cGMP signal in GloSensor control cells; 69% of 1,400 active; Potency, µM (doses to about 57.6 µM), most hits filed as inhibitors; HEK293 GloSensor cGMP, SNP-stimulated, luminescence; AID 1347051; shares compounds with NPR1 antag; calls by dose curve; note: nearly all actives have a fitted effect of over 70% in size
Each line names hits and unclear results; the compound was inactive in the other large screens (follow-up assays come after a bar, where shown). Compounds with a hit are over-represented: about 10% of the library has one in this group of screens. Unless noted, calls come from the whole dose curve; as a rule, active = well fitted curve in the direction sought with a large enough effect; inconclusive = small, poorly fitted or top-dose-only effect, or another doubt; inactive = no such curve, though single readings can be large; an effect the other way counts as inactive or inconclusive.

O=C1N(CC2CC2)CCOC12CCN([S+](=O)([O-])c1ccc(C(F)(F)F)cc1)CC2	NPR1 antag 11.2µM, HEK293 tox inconclusive, 3T3 cytotox inconclusive | Npr1 antag conf 17.7µM | Npr2 selectivity 19.8µM | FLuc inh counter inactive | GloSensor ctrl 11.1µM
COc1ccc(-c2noc(CC3CCN(C(=O)c4cc(F)cc(F)c4)CC3)n2)cc1	NPR1 antag 6.3µM, HEK293 tox inconclusive, 3T3 cytotox inconclusive | Npr1 antag conf 5.4µM | Npr2 selectivity 6.1µM | FLuc inh counter inactive | GloSensor ctrl 5.4µM
Cc1ncsc1CCC(=O)N1CC(=O)N(C2CCCCC2)CC(OCc2ccccc2)C1 (stereo not drawn)	none
COc1ccc(-c2noc(CC3CCN(C(=O)CCc4cccc(OC)c4)CC3)n2)cc1	NPR1 antag 12.6µM, HEK293 tox inconclusive, 3T3 cytotox inconclusive | Npr1 antag conf 21.7µM | Npr2 selectivity 21.7µM | FLuc inh counter inactive | GloSensor ctrl 17.2µM
O=C(/C=C\c1ccc(O)cc1)N[C@@H](Cc1ccc(O)cc1)C(=O)O	none (no result: Luciferase inh, NPR1 antag, HEK293 tox, 3T3 cytotox)
CCCCOC(=O)N1C[C@@H](C(N)=O)[C@@H]2Oc3c(C)cccc3[C@@H]21	HEK293 tox inconclusive (no result: GPT2 inhibitor, Luciferase inh, NPR1 antag)
COc1ccc([C@@H]2CN(c3nnnn3-c3ccccc3)C[C@H]2NC(C)=O)cc1	NPR1 antag inconclusive | Npr1 antag conf inconclusive | Npr2 selectivity inconclusive | FLuc inh counter inactive | GloSensor ctrl inactive
O=C(Nc1ccc(Oc2ccccc2)cc1)N[C@H]1CO[C@H]2[C@@H]1OC[C@@H]2n1nnnc1Oc1ccc(-n2ccnc2)cc1	NPR1 antag 11.2µM, HEK293 tox 39.8µM, 3T3 cytotox inconclusive | Npr1 antag conf 21.7µM | Npr2 selectivity 21.7µM | FLuc inh counter inactive | GloSensor ctrl 17.2µM
CN(C/C=C/c1ccccc1)c1cc(C2CC(O)C2)nc(N)n1 (stereo not drawn)	NPR1 antag 12.6µM, HEK293 tox inconclusive | Npr1 antag conf 21.7µM | Npr2 selectivity 17.2µM | FLuc inh counter inactive | GloSensor ctrl 24.3µM
C[S+](=O)([O-])c1ccc(-c2nnc3ccc(C(=O)NC4CCCCC4)cn23)cc1	none (no result: Luciferase inh, NPR1 antag)
NC(=O)c1cnc(N[C@@H]2CCCC[C@H]2N)nc1Nc1cccc(-n2nccn2)c1	none (no result: Luciferase inh, NPR1 antag, HEK293 tox, 3T3 cytotox)
CCCOc1ccc(CNC(=O)[C@H]2CCC[C@H]2NC(=O)c2ccc(OC)cc2)cc1	none
COc1ccc(NC(=O)Cn2c(N(C)Cc3ccccc3)nc(C)cc2=O)cc1Cl	NPR1 antag 11.2µM, HEK293 tox inconclusive, 3T3 cytotox inconclusive | Npr1 antag conf 10.9µM | Npr2 selectivity 10.9µM | FLuc inh counter inactive | GloSensor ctrl 9.68µM
O=C(c1cc2c(s1)CCC(C(=O)N1CCN(C3CCCCC3)CC1)C2)N1CCCCC1 (stereo not drawn)	HEK293 tox inconclusive, 3T3 cytotox inconclusive
N#Cc1ccccc1CN1CCCC(C(=O)NCc2ccccc2)CCNC(=O)CC1 (stereo not drawn)	NPR1 antag 4µM | Npr1 antag conf 14µM | Npr2 selectivity 6.1µM | FLuc inh counter inactive | GloSensor ctrl inactive
O=C1[C@@H]2C[C@@H](CN2C(=O)C2CC2)Oc2ccccc2N1Cc1ccccc1	none
COc1ccc(CCC(=O)N2CCC(Cc3nc(-c4ccc(F)cc4)no3)CC2)cc1	NPR1 antag 5.62µM, HEK293 tox inconclusive, 3T3 cytotox inconclusive | Npr1 antag conf 4.32µM | Npr2 selectivity 10.9µM | FLuc inh counter inactive | GloSensor ctrl 10.9µM
COCc1nc(-c2ccc(OC3CN(C(=O)NCc4ccccc4)C3)cc2)no1	NPR1 antag inconclusive, HEK293 tox inconclusive
COc1cccc(-c2noc(CC3CCN(C(=O)CCc4ccccc4)CC3)n2)c1	NPR1 antag 12.6µM, HEK293 tox inconclusive, 3T3 cytotox inconclusive | Npr1 antag conf 27.3µM | Npr2 selectivity 24.3µM | FLuc inh counter inactive | GloSensor ctrl 24.3µM
CCNC(=O)Cc1c[nH]c2ncc(-c3ccccc3C)cc12	NPR1 antag 18µM, HEK293 tox inconclusive, 3T3 cytotox inconclusive | Npr1 antag conf 31µM | Npr2 selectivity 31µM | FLuc inh counter inactive | GloSensor ctrl 28µM
O=C(NC1CCN(Cc2cccc(-c3cccs3)c2)CC1)C1CC1	HEK293 tox inconclusive, 3T3 cytotox inconclusive (no result: Luciferase inh, NPR1 antag)
C[C@@H](NC(=O)C1CC1)c1c(-c2ccc(F)cc2)noc1C(=O)O	none
Cc1oc(C(O)c2cncnc2)nc1C(=O)Nc1ccc2c(c1)NC(=O)CO2 (stereo not drawn)	3T3 cytotox inconclusive
CC(C)c1nncn1C1CCN(S(=O)(=O)c2ccc(Br)s2)CC1	NPR1 antag 11.2µM, HEK293 tox inconclusive, 3T3 cytotox inconclusive | Npr1 antag conf 24.3µM | Npr2 selectivity inconclusive | FLuc inh counter inactive | GloSensor ctrl 21.7µM
Cc1nc2cc(-c3cc(F)cc(C#N)c3)ccc2s1	none (no result: Luciferase inh, NPR1 antag, HEK293 tox, 3T3 cytotox)
COc1ccc(C(=O)N2CCC(Cc3nc(-c4ccccc4)no3)CC2)cc1OC	NPR1 antag 2.82µM, HEK293 tox inconclusive, 3T3 cytotox inconclusive | Npr1 antag conf 5.44µM | Npr2 selectivity 6.85µM | FLuc inh counter inactive | GloSensor ctrl 5.44µM
COc1ccc(N2CCN(c3nc(C(=O)N4CCCC(C)C4)cs3)CC2)cc1 (stereo not drawn)	Luciferase inh inconclusive, NPR1 antag inconclusive, HEK293 tox inconclusive, 3T3 cytotox inconclusive
CN1CC(=O)N(C2CCNC2)Cc2c1ncnc2N1CC[C@H](N(C)C)C1 (stereo partly drawn)	none (no result: Luciferase inh, NPR1 antag) | Npr1 antag conf inactive | Npr2 selectivity inactive | FLuc inh counter inactive | GloSensor ctrl inactive
Cc1ccc(-n2ncc3c2CCCC3NC(=O)c2cc(C(C)C)no2)cc1C (stereo not drawn)	NPR1 antag 14.1µM, HEK293 tox inconclusive, 3T3 cytotox inconclusive | Npr1 antag conf 17.2µM | Npr2 selectivity 17.2µM | FLuc inh counter inactive | GloSensor ctrl 12.2µM
